Experimental data as given in article PMC4336329 (PLoS ONE, 2015).
In all, about 310,000 compounds went through this assay and about 14,000 (4.5%) showed an effect of 50% or more. The effect is printed as a negative number. Shown is part of a subset that was picked to be rich in strong results.

molecular target: human ether-à-go-go-related gene (hERG) potassium channel (human, UniProt Q12809); experiment: primary screen, population patch clamp on CHO cells stably expressing hERG; higher = less effect of the substance
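Further: peak tail current of the secondary pulse compared with the same well before compound.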

human ether-à-go-go-related gene (hERG) potassium channel, sequence (Q12809 whole entry, looked up): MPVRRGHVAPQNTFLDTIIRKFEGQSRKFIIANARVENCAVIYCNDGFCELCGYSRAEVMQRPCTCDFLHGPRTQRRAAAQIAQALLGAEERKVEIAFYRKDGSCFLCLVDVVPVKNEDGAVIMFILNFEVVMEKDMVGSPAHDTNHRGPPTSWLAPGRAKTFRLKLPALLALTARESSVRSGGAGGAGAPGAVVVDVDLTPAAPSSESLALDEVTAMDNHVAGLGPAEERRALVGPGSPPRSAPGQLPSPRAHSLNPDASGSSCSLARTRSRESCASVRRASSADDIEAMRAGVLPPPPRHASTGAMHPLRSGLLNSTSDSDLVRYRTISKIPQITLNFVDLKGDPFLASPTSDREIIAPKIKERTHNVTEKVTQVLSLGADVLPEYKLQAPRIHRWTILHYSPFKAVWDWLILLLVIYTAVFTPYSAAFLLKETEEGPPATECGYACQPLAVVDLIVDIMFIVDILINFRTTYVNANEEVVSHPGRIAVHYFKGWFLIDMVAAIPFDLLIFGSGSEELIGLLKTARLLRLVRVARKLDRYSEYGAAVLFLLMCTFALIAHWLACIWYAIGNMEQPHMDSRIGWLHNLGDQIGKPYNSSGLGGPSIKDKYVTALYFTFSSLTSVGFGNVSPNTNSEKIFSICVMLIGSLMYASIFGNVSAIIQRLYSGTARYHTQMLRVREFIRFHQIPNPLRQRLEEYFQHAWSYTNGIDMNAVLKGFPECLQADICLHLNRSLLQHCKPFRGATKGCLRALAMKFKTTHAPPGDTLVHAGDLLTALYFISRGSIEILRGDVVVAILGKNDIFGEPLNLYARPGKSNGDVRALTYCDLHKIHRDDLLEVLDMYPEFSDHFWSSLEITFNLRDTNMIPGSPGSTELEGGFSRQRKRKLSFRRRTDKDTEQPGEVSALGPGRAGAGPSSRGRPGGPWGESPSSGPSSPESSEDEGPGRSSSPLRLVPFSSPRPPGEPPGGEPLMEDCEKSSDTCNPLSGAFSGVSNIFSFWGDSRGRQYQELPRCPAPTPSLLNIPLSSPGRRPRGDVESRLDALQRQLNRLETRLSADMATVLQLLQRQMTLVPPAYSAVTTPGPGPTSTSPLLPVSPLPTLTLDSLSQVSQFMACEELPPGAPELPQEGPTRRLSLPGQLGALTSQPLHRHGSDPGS

Row | SMILES | hERG current change (%, negative = inhibition) at 10uM [%]
1 | COC(=O)C1CN(C(=O)COc2cc(C)c(Cl)c(C)c2)c2ccccc2O1 (centres unmarked) | 18.9
2 | CC(=O)c1cccc(NC(=O)c2cc(-c3cccs3)on2)c1 | 27
3 | CC(=O)Nc1c([N+](=O)[O-])cc(C)c(Cl)c1[N+](=O)[O-] | 6.22
4 | CC(=O)c1ccc(N2CCN(CC(=O)NCc3ccccc3)CC2)cc1 | -44.3
5 | CCOC(=O)N1CCC(N2C(=O)c3ccccc3C2Nc2cc(C)cc(C)c2)CC1 (centres unmarked) | -21.8
6 | O=C(CSc1nnc(-c2ccccc2)n1C1CCCCC1)N1CCCC1 | -6.76
7 | O=C(NCC1CCN(S(=O)(=O)c2ccccc2)CC1)Nc1ccc(F)cc1F | -4.47
8 | O=c1ccc2cc(S(=O)(=O)N3CCOCC3)ccc2o1 | 4.83
9 | O=C(Nc1ccccc1)c1ccc(Nc2c([N+](=O)[O-])cc([N+](=O)[O-])c3ccccc23)cc1 | 6.49
10 | O=[N+]([O-])c1ccc(Sc2nccn2Cc2ccccc2)c([N+](=O)[O-])c1 | -57.9
11 | Clc1ccc2[nH]c3c(NCCCN4CCOCC4)ncnc3c2c1 | -69.9
12 | COc1ccc(C(=O)CN2CCN(c3ccc(F)cc3)CC2)cc1 | -38.3
13 | CC1C(=O)CC(c2ccc([N+](=O)[O-])cc2)NC1c1ccc([N+](=O)[O-])cc1.Cl (centres unmarked) | -69.7
14 | COc1ccc(/C=C/C(=O)Oc2ccc(C)cc2)cc1 | -14.4
15 | CCOc1ccccc1CNC(=O)CCNS(=O)(=O)c1ccc2[nH]c(=O)oc2c1 | -2.89
16 | OCCC1CN(Cc2ccc3nsnc3c2)CCN1C1CCCC1 (centres unmarked) | -25
17 | CN1CCN(c2ccc(NC(=O)c3ccc(-c4ccc(Br)cc4)o3)cc2)CC1 | 0.645
18 | COc1ccccc1/C=C1/C(=O)N(c2ccc([N+](=O)[O-])cc2)N=C1C | 12.7
19 | CCC1(C)NC(=O)N(CC(=O)N2CCC(Cc3ccccc3)CC2)C1=O (centres unmarked) | 3.65
20 | COc1ccc(NC(=O)CSc2ccc3nnc(-c4ccccn4)n3n2)cc1OC | -18.1
21 | O=c1[nH]c2cc3c(cc2cc1CN(CCCO)C(=S)NCc1ccco1)OCO3 | 12
22 | CCCN1CCC(=O)N([C@H](CSc2ccccc2)Cc2ccccc2)CC1 | -69.6
23 | Cc1ccccc1C(=O)NCCN1CCOCC1.Cl | 6.78
